# Active and inactive are the calls of the source. Rule for the calls: active = hit-call score of the fitted dose curve at least 0.9, where 1 is the maximum; inactive = score below 0.9.
# Experiments:
# Settings in all cases: primary human HUVEC with PBMC; actives raise or lower the signal
# [1] = read-out: Interleukin-1 alpha (IL1a), IL1A (gene 3552); test: BSK_LPS_IL1a: BioMAP Diversity Plus: LPS Assay for Interleukin-1 alpha (IL1a) Biomarker Activity (AID 2283080)
# Method in brief: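 Measured: IL-1 alpha via ELISA at 24 h in LPS-activated human umbilical vein endothelium–PBMC co-culture. Baseline: DMSO, bidirectional fitting.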
# [2] = read-out: Monocyte Chemoattractant Protein-1 (MCP1), CCL2 (gene 6347); test: BSK_LPS_MCP1: BioMAP Diversity Plus: LPS Assay for Monocyte Chemoattractant Protein-1 (MCP1) Biomarker Activity (AID 2283081);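 for AC50: secreted MCP-1 protein quantified by ELISA in culture supernatant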
# Method in brief: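 LPS-stimulated HUVEC/PBMC co-culture; chemical, 24 h; MCP-1 by ELISA; bidirectional fit vs DMSO; cytotoxicity via SRB (0.1% stain, 10% TCA fix, 560 nm) in parallel wells.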
# [3] = BSK_LPS_PGE2: BioMAP Diversity Plus: LPS Assay for Prostaglandin E2 (PGE2) Biomarker Activity (AID 2283082);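 for AC50: secreted prostaglandin E2 measured by ELISA in LPS-stimulated co-culture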
# Method in brief: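 PGE2 release measured by ELISA in an LPS-activated co-culture of human umbilical vein endothelial cells and peripheral blood mononuclear cells, read at 24 h post-dosing. DMSO served as baseline for bidirectional curve fitting.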
# [4] = read-out: Macrophage colony-stimulating factor (MCSF), CSF1 (gene 1435); test: BSK_LPS_MCSF: BioMAP Diversity Plus: LPS Assay for Macrophage colony-stimulating factor (MCSF) Biomarker Activity (AID 2283083)
# Method in brief: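 Compound is added to a human vascular primary co-culture of umbilical vein endothelium and blood mononuclear cells. After 24 h, M-CSF is quantified by ELISA. Signal changes are fitted in both directions against DMSO.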
# [5] = read-out: Tissue Factor, F3 (gene 2152); test: BSK_LPS_TissueFactor: BioMAP Diversity Plus: LPS Assay for Tissue Factor Biomarker Activity (AID 2283084)
# Method in brief: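 In this co-culture system of umbilical vein endothelium with PBMC, stimulated with LPS, cell-surface CD142 is detected by ELISA at 24 h. Endpoint values derive from bidirectional fitting, DMSO serving as baseline.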
# [6] = read-out: Tumor necrosis factor (Homo sapiens) (UniProt P01375); test: BSK_LPS_TNFa: BioMAP Diversity Plus: LPS Assay for Tumour Necrosis Factor alpha (TNFa) Biomarker Activity (AID 2283085);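 for AC50: TNFa protein level quantified by ELISA in the co-culture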
# Method in brief: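 TNFa was quantified by ELISA in LPS-activated co-cultures of human endothelial cells and PBMC, 24 h post-dosing. Both increases and decreases versus DMSO were fitted.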
# [7] = read-out: Vascular cell adhesion molecule 1 (VCAM1), VCAM1 (gene 7412); test: BSK_LPS_VCAM1: BioMAP Diversity Plus: LPS Assay for Vascular cell adhesion molecule 1 (VCAM1) Biomarker Activity (AID 2283086)
# Method in brief: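 VCAM-1 quantified by ELISA in an LPS-activated co-culture of human endothelial cells and peripheral blood mononuclear cells, read 24 h post-treatment. Fitted in both directions versus DMSO; parallel SRB staining flags overt cytotoxicity.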
# CD38, CD38 (gene 952) = test: BSK_SAg_CD38: BioMAP Diversity Plus: SAg Assay for CD38 Biomarker Activity (AID 2283087)
# Method in brief: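 CD38 quantified by ELISA (fluorescence) in a superantigen-activated endothelial cell–PBMC co-culture at 24 h post-dose. Activity fitted in both directions relative to DMSO; parallel SRB and Alamar Blue cytotoxicity read-outs.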
# CD40, CD40 (gene 958) = test: BSK_SAg_CD40: BioMAP Diversity Plus: SAg Assay for CD40 Biomarker Activity (AID 2283088)
# Method in brief: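 Fluorescence ELISA read-out of CD40 from umbilical vein endothelium plus peripheral blood mononuclear cells, sampled 24 h after dosing. Values come from bidirectional curve fitting with DMSO as baseline.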
# CD69, CD69 (gene 969) = test: BSK_SAg_CD69: BioMAP Diversity Plus: SAg Assay for CD69 Biomarker Activity (AID 2283089);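 for AC50: cell surface CD69 protein quantified by ELISA with fluorescence detection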
# Method in brief: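 Values derive from bidirectional fitting relative to DMSO vehicle. Cells: umbilical vein endothelium plus peripheral blood mononuclear cells, treated 24 h before fluorescent ELISA for CD69.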
# Sequence of Tumor necrosis factor (Homo sapiens) (P01375 whole entry, looked up): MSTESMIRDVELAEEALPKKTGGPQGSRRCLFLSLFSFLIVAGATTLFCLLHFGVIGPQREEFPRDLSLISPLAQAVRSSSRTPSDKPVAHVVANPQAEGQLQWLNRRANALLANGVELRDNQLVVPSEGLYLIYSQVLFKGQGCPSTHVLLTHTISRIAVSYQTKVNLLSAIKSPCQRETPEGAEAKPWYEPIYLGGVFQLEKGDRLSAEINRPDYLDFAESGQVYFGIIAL
smiles,measurement,setting,value
OCCN1CCOCC1,outcome,[1],inactive
same,outcome,[2],inactive
same,outcome,[3],inactive
same,outcome,[4],inactive
same,outcome,[5],inactive
same,outcome,[6],inactive
same,outcome,[7],inactive
same,outcome,"CD38, CD38 (gene 952)",inactive
same,outcome,"CD40, CD40 (gene 958)",inactive
same,outcome,"CD69, CD69 (gene 969)",inactive
O=C(O)C(F)(F)C(F)(F)C(F)(F)C(F)(F)C(F)(F)C(F)(F)C(F)(F)C(F)F,outcome,[2],inactive
same,outcome,[3],inactive
same,outcome,[4],inactive
same,outcome,[5],inactive
same,outcome,[6],inactive
same,outcome,[7],inactive
same,outcome,"CD38, CD38 (gene 952)",inactive
same,outcome,"CD40, CD40 (gene 958)",inactive
same,outcome,"CD69, CD69 (gene 969)",inactive
c1ccc2c(c1)-c1ccc3ccc4cccc5cc-2c1c3c45,AC50,[2],2.71 µM (active)
same,outcome,[3],inactive
same,AC50,[4],1.38 µM (active)
same,AC50,[5],0.0082 µM (active)
same,outcome,[6],inactive
same,outcome,[7],inactive
same,AC50,"CD38, CD38 (gene 952)",6.08 µM (active)
same,AC50,"CD40, CD40 (gene 958)",1.98 µM (active)
same,AC50,"CD69, CD69 (gene 969)",1.98 µM (active)
O=S(=O)(O)C(F)(F)C(F)(F)OC(F)(F)C(F)(F)F,outcome,[2],inactive
same,outcome,[3],inactive
same,outcome,[4],inactive
same,outcome,[5],inactive
same,outcome,[6],inactive
same,outcome,[7],inactive
same,outcome,"CD38, CD38 (gene 952)",inactive
same,outcome,"CD40, CD40 (gene 958)",inactive
same,outcome,"CD69, CD69 (gene 969)",inactive
CCn1cc(C(=O)O)c(=O)c2ccc(C)nc21,outcome,[2],inactive
same,outcome,[3],inactive
same,outcome,[4],inactive
same,outcome,[5],inactive
same,outcome,[6],inactive
same,outcome,[7],inactive
same,outcome,"CD38, CD38 (gene 952)",inactive
same,outcome,"CD40, CD40 (gene 958)",inactive
same,outcome,"CD69, CD69 (gene 969)",inactive
CC(=O)OCC=C(C)CCC=C(C)CCC=C(C)C,outcome,[2],inactive
same,outcome,[3],inactive
same,outcome,[4],inactive
same,outcome,[5],inactive
same,outcome,[6],inactive
same,outcome,[7],inactive
same,outcome,"CD38, CD38 (gene 952)",inactive
same,outcome,"CD40, CD40 (gene 958)",inactive
same,outcome,"CD69, CD69 (gene 969)",inactive
C=C(F)C(=O)OC(C(F)(F)F)C(F)(F)F,outcome,[2],inactive
same,outcome,[3],inactive
same,outcome,[4],inactive
same,outcome,[5],inactive
same,outcome,[6],inactive
same,outcome,[7],inactive
same,outcome,"CD38, CD38 (gene 952)",inactive
same,outcome,"CD40, CD40 (gene 958)",inactive
same,outcome,"CD69, CD69 (gene 969)",inactive
CC(C)(CO)CO,outcome,[2],inactive
same,outcome,[3],inactive
same,outcome,[4],inactive
same,outcome,[5],inactive
same,outcome,[6],inactive
same,outcome,[7],inactive
same,outcome,"CD38, CD38 (gene 952)",inactive
same,outcome,"CD40, CD40 (gene 958)",inactive
same,outcome,"CD69, CD69 (gene 969)",inactive
O=C(c1ccc(OCCN2CCCCC2)cc1)c1c(-c2ccc(O)cc2)sc2cc(O)ccc12,AC50,[2],30.8 µM (active)
same,AC50,[3],20 µM (active)
same,AC50,[5],35.9 µM (active)
same,AC50,[6],33.8 µM (active)
same,AC50,[7],28.4 µM (active)
same,AC50,"CD38, CD38 (gene 952)",30.1 µM (active)
same,AC50,"CD40, CD40 (gene 958)",19.4 µM (active)
same,AC50,"CD69, CD69 (gene 969)",23 µM (active)
CC=CC(=O)C1=C(C)C=CCC1(C)C,outcome,[2],inactive
same,outcome,[3],inactive
same,outcome,[4],inactive
same,outcome,[5],inactive
same,outcome,[6],inactive
same,outcome,[7],inactive
same,outcome,"CD38, CD38 (gene 952)",inactive
same,outcome,"CD40, CD40 (gene 958)",inactive
same,outcome,"CD69, CD69 (gene 969)",inactive
CCC(=O)OCC=Cc1ccccc1,outcome,[2],inactive
same,outcome,[3],inactive
same,outcome,[4],inactive
same,outcome,[5],inactive
same,outcome,[6],inactive
same,outcome,[7],inactive
same,outcome,"CD38, CD38 (gene 952)",inactive
same,outcome,"CD40, CD40 (gene 958)",inactive
same,outcome,"CD69, CD69 (gene 969)",inactive
O=C1OC2(c3ccc(O)cc3Oc3cc(O)ccc32)c2ccccc21,outcome,[2],inactive
same,outcome,[3],inactive
same,outcome,[4],inactive
same,outcome,[5],inactive
same,outcome,[6],inactive
same,outcome,[7],inactive
same,outcome,"CD38, CD38 (gene 952)",inactive
same,outcome,"CD40, CD40 (gene 958)",inactive
same,outcome,"CD69, CD69 (gene 969)",inactive
CCOC(=O)C=Cc1ccccc1,outcome,[2],inactive
same,outcome,[3],inactive
same,outcome,[4],inactive
same,outcome,[5],inactive
same,outcome,[6],inactive
same,outcome,[7],inactive
same,outcome,"CD38, CD38 (gene 952)",inactive
same,outcome,"CD40, CD40 (gene 958)",inactive
same,outcome,"CD69, CD69 (gene 969)",inactive
CC1(C)[C@H](C=C(Cl)Cl)[C@H]1C(=O)OCc1cccc(Oc2ccccc2)c1,outcome,[2],inactive
same,outcome,[3],inactive
same,outcome,[4],inactive
same,outcome,[5],inactive
same,outcome,[6],inactive
same,outcome,[7],inactive
same,outcome,"CD38, CD38 (gene 952)",inactive
same,outcome,"CD40, CD40 (gene 958)",inactive
same,outcome,"CD69, CD69 (gene 969)",inactive
CCCCCCCC1CCCC1=O (configuration not stated),outcome,[2],inactive
same,outcome,[3],inactive
same,outcome,[4],inactive
same,outcome,[5],inactive
same,outcome,[6],inactive
same,outcome,[7],inactive
same,outcome,"CD38, CD38 (gene 952)",inactive
same,outcome,"CD40, CD40 (gene 958)",inactive
same,outcome,"CD69, CD69 (gene 969)",inactive
c1ccc(Sc2ccccc2)cc1,AC50,[2],20 µM (active)
same,outcome,[3],inactive
same,AC50,[4],35.6 µM (active)
same,AC50,[5],37 µM (active)
same,outcome,[6],inactive
same,AC50,[7],31.6 µM (active)
same,outcome,"CD38, CD38 (gene 952)",inactive
same,AC50,"CD40, CD40 (gene 958)",32.3 µM (active)
same,AC50,"CD69, CD69 (gene 969)",29.7 µM (active)
CCCCN(CCO)CCO,outcome,[2],inactive
same,outcome,[3],inactive
same,outcome,[4],inactive
same,outcome,[5],inactive
same,outcome,[6],inactive
same,outcome,[7],inactive
same,outcome,"CD38, CD38 (gene 952)",inactive
same,outcome,"CD40, CD40 (gene 958)",inactive
same,outcome,"CD69, CD69 (gene 969)",inactive
Nc1ccc(N)c([N+](=O)[O-])c1,outcome,[2],inactive
same,outcome,[3],inactive
same,outcome,[4],inactive
same,outcome,[5],inactive
same,outcome,[6],inactive
same,AC50,[7],5.09 µM (active)
same,outcome,"CD38, CD38 (gene 952)",inactive
same,outcome,"CD40, CD40 (gene 958)",inactive
same,AC50,"CD69, CD69 (gene 969)",8.69 µM (active)
CC(=O)OC(C)(C)C1CC=C(C)CC1 (configuration not stated),outcome,[2],inactive
same,outcome,[3],inactive
same,outcome,[4],inactive
same,outcome,[5],inactive
same,outcome,[6],inactive
same,outcome,[7],inactive
same,outcome,"CD38, CD38 (gene 952)",inactive
same,outcome,"CD40, CD40 (gene 958)",inactive
same,outcome,"CD69, CD69 (gene 969)",inactive
CC(=O)CCC=C(C)CCC=C(C)C,outcome,[2],inactive
same,outcome,[3],inactive
same,outcome,[4],inactive
same,outcome,[5],inactive
same,outcome,[6],inactive
same,outcome,[7],inactive
same,outcome,"CD38, CD38 (gene 952)",inactive
same,outcome,"CD40, CD40 (gene 958)",inactive
same,outcome,"CD69, CD69 (gene 969)",inactive
CC(C)Cc1ccc(C(C)C(=O)O)cc1 (configuration not stated),outcome,[2],inactive
same,AC50,[3],0.897 µM (active)
same,outcome,[4],inactive
same,outcome,[5],inactive
same,outcome,[6],inactive
same,outcome,[7],inactive
same,outcome,"CD38, CD38 (gene 952)",inactive
same,outcome,"CD40, CD40 (gene 958)",inactive
same,outcome,"CD69, CD69 (gene 969)",inactive
C=C(C)C(N)=O,outcome,[2],inactive
same,outcome,[3],inactive
same,outcome,[4],inactive
same,outcome,[5],inactive
same,outcome,[6],inactive
same,outcome,[7],inactive
same,outcome,"CD38, CD38 (gene 952)",inactive
same,outcome,"CD40, CD40 (gene 958)",inactive
same,outcome,"CD69, CD69 (gene 969)",inactive
C#C[C@]1(O)CC[C@H]2[C@@H]3CCc4cc(O)ccc4[C@H]3CC[C@@]21C,AC50,[2],6.83 µM (active)
same,outcome,[3],inactive
same,outcome,[4],inactive
same,outcome,[5],inactive
same,outcome,[6],inactive
same,AC50,[7],6.47 µM (active)
same,outcome,"CD38, CD38 (gene 952)",inactive
same,outcome,"CD40, CD40 (gene 958)",inactive
same,outcome,"CD69, CD69 (gene 969)",inactive

# From PubChem BioAssay (EPA / NIEHS)
